In the library only some 12% were active in any assay of this set; here they are far more common.
JMJD2A Tudor inh – JMJD2A Tudor domain (human) inhibition | AlphaScreen JMJD2A-Tudor / H3K4me3 peptide binding | AID 504339 | Potency, µM (highest dose often 114 µM), inactives show at the highest dose activity change, negative = inhibition, actives largely listed as inhibitors | hit rate 4.4% among 390,000; also: % is scaled to controls: 0 for no effect and ±100 for the full control effect; nearly all actives have a fitted effect of over 50% in size
G9a block – inhibitors of human histone lysine methyltransferase G9a | Potency, µM (highest dose often 102 µM), without a hit: at the highest dose activity, negative = inhibition, usual class: inhibitors | G9a H3K9 monomethylation, AlphaScreen, 2 h | hit rate 8.8% among 350,000 | Q96KQ7; also: % is scaled to controls: 0 for no effect and ±100 for the full control effect; nearly all actives have a fitted effect of over 75% in size
Target sequence (Q96KQ7 913-1193 limits assumed): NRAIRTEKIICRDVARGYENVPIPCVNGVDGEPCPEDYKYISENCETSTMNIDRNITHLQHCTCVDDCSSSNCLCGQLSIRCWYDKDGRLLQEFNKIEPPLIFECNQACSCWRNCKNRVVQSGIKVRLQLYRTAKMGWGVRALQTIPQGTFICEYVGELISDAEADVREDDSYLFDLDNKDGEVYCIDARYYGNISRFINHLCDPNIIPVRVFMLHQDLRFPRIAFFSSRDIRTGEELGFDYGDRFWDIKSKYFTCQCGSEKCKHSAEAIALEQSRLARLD
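AlphaScreen detection with an anti-monomethyl H3K9 antibody quantified product after a 2 h room-temperature reaction containing 500 nM biotinylated H3K9 peptide, 20 µM SAM and 20 nM enzyme, which had been preincubated 15 min with compound.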
HP1b binding inh – blocks HP1-beta chromodomain binding to methylated histone tails; hit rate 0.56% among 390,000; Potency, µM (highest dose often 114 µM), without a hit: at the highest dose activity change, negative = inhibition, hits mostly inhibitors; AlphaScreen HP1-beta / biotin-H3K9me3 peptide binding; P83916; AID 540317; also: nearly all actives have a fitted effect of over 70% in size
Target sequence (P83916 whole entry, looked up): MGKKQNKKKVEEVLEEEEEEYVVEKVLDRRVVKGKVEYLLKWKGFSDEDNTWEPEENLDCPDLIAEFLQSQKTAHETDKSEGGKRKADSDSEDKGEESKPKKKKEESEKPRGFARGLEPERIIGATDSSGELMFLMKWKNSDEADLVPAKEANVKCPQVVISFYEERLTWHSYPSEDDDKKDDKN
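HP1-beta protein (50 nM final) preincubated 30 min at room temperature with biotinylated H3(1-18)K9me3 peptide (50 nM) in PBS pH 7.4, 0.01% Tween-20, then compound added for 30 min. AlphaScreen streptavidin donor/nickel chelate acceptor beads (10 ug/mL final), 30 min dark, luminescence read.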
Sfp inh – inhibitors of Bacillus subtilis Sfp phosphopantetheinyl transferase | Q9F4F7 | Potency, µM, without a hit: largest response in the series, negative = inhibition, hits mostly inhibitors | hit rate 3.5% among 310,000 | Biochemical Sfp PPTase activity, qHTS;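 also: the enzyme is Sfp with the accession as filed and its product quenches rhodamine fluorescence; 0% = enzyme reaction without inhibitor and -100% = no enzyme wells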
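Fluorescence-quenching assay: 15 nM Sfp-PPTase preincubated 15 min at room temperature with compound, then 5 uM rhodamine-CoA and 12.5 uM BHQ-2-labelled YbbR peptide added. Fluorescence (ex 525/em 598 nm) read at start and after 30 min; difference gives rate.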
BAZ2B block – BAZ2B (human) inhibition; Q9UIF8; AlphaScreen BAZ2B-H3K14Ac peptide displacement; Potency, µM (series often up to 114 µM), for inactives: at the highest dose activity change, negative = inhibition, actives largely listed as inhibitors; hit rate 4.4% among 360,000; AID 504333; also: % is scaled to controls: 0 for no effect and ±100 for the full control effect; nearly all actives have a fitted effect of over 60% in size
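AlphaScreen displacement: compounds (up to 110uM) incubated 30 min at room temperature with a preformed 50 nM BAZ2B/50 nM biotinylated H3K14Ac peptide complex in PBS pH 7.4 with Tween-20. Donor and acceptor beads at 10 ug/mL final added, 20 min light-protected before reading.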
PLK1 PBD block – PLK1 (human) polo-box domain binding inhibition; P53350; Plk1 PBD binding of FITC phosphopeptide, fluorescence polarization; Potency, µM, for inactives: max response, negative = inhibition, most hits filed as inhibitors; hit rate 2.8% among 360,000; AID 720504; also: series mostly up to about 57 µM; % is scaled to controls: 0 for no effect and ±100 for the full control effect; nearly all actives have a fitted effect of over 65% in size
* = called active by the depositor; ? = inconclusive; nt = no result given; [ ] = dose if it differs, or a comment. Calls follow the shape of the dose curve; as a rule, active = well fitted curve in the direction sought with a large enough effect; inconclusive = small, poorly fitted or top-dose-only effect, or another doubt; inactive = no such curve, though single readings can be large; an effect the other way counts as inactive or inconclusive. Potency is read from the fitted curve at half-maximal effect.

SMILES	JMJD2A Tudor inh	G9a block	HP1b binding inh	Sfp inh	BAZ2B block	PLK1 PBD block
CCCNC(=O)c1cc(C2CCCN(C(=O)C3CCCCC3)C2)on1 (stereo not given)	nt	nt	nt	nt	nt	1.4%
O=C(COc1ccccc1Cl)Nc1nc(-c2ccc(F)cc2)ns1	-18.2%	8.6%[59 µM]	31.1%	nt	-0.2%	nt
CCOC(=O)c1sc(-c2ccc(C)cc2)c(C#N)c1C	2.7%	39.8µM*	-10.2%	?	12.1%	23.8µM*
CC(=O)Oc1ccc(NC(=O)Cc2ccccc2)c(C(=O)O)c1	-5.5%	70.8µM*	47.4%	-7.3%	?	2.5%
N#Cc1ccccc1Sc1ccccc1C(=O)Nc1ccc2ccccc2c1	-7.5%	7.1%[59 µM]	31.5%	16.6%	-25.4%	-0.6%
CCCCNC(=S)Nc1ccccc1Cc1ccccc1	-24.6%	-0.3%	13.3%	4.4%	50.1µM*	-16.6%
O=C1C(Cl)=C(NCCCO)C(=O)c2ccccc21	-29.6%	27.9%[2.33 µM]	?	-0.3%	?	-9.2%
O=c1c2cc3c(cc2nc2sc(Nc4cccc([N+](=O)[O-])c4)nn12)OCO3	-17.5%	1.41µM*	43.1%	nt	?	nt
O=S(=O)(Nc1ccc2c(c1)nc1n2CCN(Cc2ccccc2)C1)c1ccc(Cl)cc1	-13.7%	10µM*	57.3%	1.6%	nt	-11.3%
COC(=O)N1CCC2(CCCN(C(c3ccccc3)c3ccccc3)C2)CC1	nt	3.5%[12.7 µM]	nt	-5.7%	nt	nt
CCc1ccc(-c2nc(CN3CCCC(C(=O)O)C3)c(C)o2)cc1 (stereo not given)	-19.1%	?	29.8%	16.2%	3.8%	-10.5%
CCn1cc(C(=O)NCc2ccccc2Cl)c(=O)c2cc(S(=O)(=O)N3CCc4ccccc4C3)ccc21	-12.3%	6.4%[59 µM]	27.5%	nt	nt	nt
Cc1ccc(C)c(N2CCN(C(=O)c3ccc4nc(-c5ccco5)c(-c5ccco5)nc4c3)CC2)c1	-29.1%	-8.1%[0.0925 µM]	-13.7%	20µM*	?	5.97µM*
Cc1nn(CCC(N)=S)c2nc(-c3cccs3)cc(C(F)(F)F)c12	-10.4%	10µM*	-19.7%	22.4µM*	-19.6%	10.6µM*
C=CCn1c(-c2cccn(Cc3ccc(Cl)cc3)c2=O)n[nH]c1=S	10µM*	4.47µM*	1.3%	6.9%	-9.2%	-11.1%
CCOC(=O)Cc1csc(NC(=S)NC(=O)C(C)(C)C)n1	8.0%	13.5%[59 µM]	25.1%	-23.2%	-3.1%	5.4%
COc1ccc2c(c1)c(C(O)CN1CCN(Cc3ccc4c(c3)OCO4)CC1)c(C)n2C (stereo not given)	56.2µM*	50.1µM*	?	-11.8%	?	-14.7%
CCc1ccc(CN2CCCC(C(=O)N3CCCCC3)C2)cc1 (stereo not given)	44.7µM*	8.91µM*	-32.2%	-2.6%	79.4µM*	-11.3%
Cc1[nH]c2ccc(C(=O)NCCCN3CCCC3)cc2c1C	?	?	4.0%[57 µM]	8.1%	-23.7%[57.1 µM]	-5.2%
CCOn1c(=O)c(C)[n+]([O-])c2ccccc21	0.4%	7.0%[59 µM]	38.1%	14.7%	-0.7%	-1.9%
Cc1c(NC(=S)N/N=C/c2ccc(Br)cc2)c(=O)n(-c2ccccc2)n1C	-9.4%	-46.5%	22.2%	18.2%	-18.0%	-3.9%
CC(=NCCc1ccccc1)C1=C(O)CSC1=O	-23.3%[11.4 µM]	20.1%[59 µM]	-13.9%	14.9%	-3.6%	11.9µM*
C=Cc1ccc(Cn2c(C(=O)O)c(CNCc3ccccc3)c3ccc(OC)cc32)cc1	-35.5%	?	-0.1%	nt	?	nt
C#CCNC(=O)c1csc([C@@H]2O[C@H](CO)[C@@H](O)[C@H]2O)n1	nt	nt	nt	nt	nt	0.0%
CCOC(=O)c1ccccc1NC(=O)Cn1c(=O)n(-c2cccc(C)c2)c(=O)c2c1c1cc(C)ccc1n2C	-13.0%	3.5%[59 µM]	0.8%	nt	1.6%	nt
Cc1cccc(NC(=S)NCc2ccc3c(c2)cc(C)n3C)c1C	35.5µM*	2.6%[59 µM]	?	-13.1%	35.5µM*	-17.9%
Cc1cc(Nc2ccc(Cl)cc2)nc(NCc2ccccc2)n1	?	-15.8%[59 µM]	-6.9%	20µM*	?	1.5%

Compound activity from PubChem BioAssay.
